Experimental data taken from PubChem BioAssay (EPA / NIEHS).
Calls of active or inactive are those of the source. Rule for the calls: active = hit-call score of the fitted dose curve at least 0.9, where 1 is the maximum; inactive = score below 0.9.

Experiments:
[1] = ATG_GLI_CIS: Attagene CIS-FACTORIAL HepG2 Assay for human Zinc Finger Protein GLI1 (AID 2282945); details: HepG2, Attagene cis-factorial reporter mRNA, GLI element; actives raise or lower the signal
Method in brief: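 Bidirectional curve fits relative to DMSO, using reporter mRNA levels from RT-PCR plus capillary electrophoresis. Cells were HepG2 transiently carrying cis-regulated reporter constructs, harvested 24 h after dosing.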

[2] = molecular target: Bile acid receptor (Homo sapiens) (UniProt Q96RI1); experiment: ATG_IR1_CIS: Attagene CIS-FACTORIAL HepG2 Assay for human Nuclear Receptor Subfamily 1 Group H Member 4 (NR1H4), IR1 submotif (AID 2282946); details: IR1 reporter transcription, actives raise or lower the signal
Method in brief: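 Cells (human HepG2) carry transiently transfected cis-promoter reporter transcription units. Compounds are incubated 24 h, total RNA is reverse-transcribed and amplified, and labelled fragments are resolved by capillary electrophoresis. Curves use DMSO as baseline.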

[3] = ATG_GRE_CIS: Attagene CIS-FACTORIAL HepG2 Assay for human Glucocorticoid Response Elements (GRE) (AID 2282947); details: HepG2 GRE cis-reporter, Attagene multiplex mRNA; actives raise or lower the signal
Method in brief: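 Transient MRTU transfection of human HepG2 liver cells; cis-regulated reporters report endogenous factors. 24 h dosing → RNA isolation → RT-PCR → 6-FAM primer extension → HpaI cut → CE fragment analysis. Bidirectional fit, DMSO negative control.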

[4] = ATG_ISRE_CIS: Attagene CIS-FACTORIAL HepG2 Assay for human Interferon Regulatory Factor 1 (IRF1) binding to an Interferon-Stimulated Response Element (ISRE) (AID 2282948); details: HepG2 ISRE cis-reporter (Attagene), mRNA transcription readout; actives raise or lower the signal
Method in brief: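 Cell-based cis-reporter assay; HepG2; 24 h exposure; reporter mRNA by RT-PCR plus capillary electrophoresis fluorescence; activity in either direction scored relative to DMSO.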

[5] = ATG_M_32_CIS: Attagene CIS-FACTORIAL HepG2 Assay for M32 Transcription Factor (Internal Marker) (AID 2282949); details: HepG2 Attagene cis-factorial M32 reporter, mRNA; actives raise or lower the signal;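 note: background control marker of the multiplexed CIS panel rather than a real target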
Method in brief: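 Fluorescent capillary electrophoresis peaks of HpaI-digested, FAM-labelled RT-PCR reporter products give the signal. Source: transiently transfected human liver HepG2 cells, 24 h after chemical dosing; bidirectional fitting against DMSO.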

[6] = ATG_M_06_CIS: Attagene CIS-FACTORIAL HepG2 Assay for M06 Transcription Factor (Internal Marker) (AID 2282950); details: HepG2 Attagene CIS-FACTORIAL M06 internal marker reporter; actives raise or lower the signal
Method in brief: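 Fluorescence-labelled RT-PCR products from cis-promoter reporter units, cut with HpaI and resolved by capillary electrophoresis, give the signal. Cells are human HepG2, dosed for 24 h. Serves as background control, fitted relative to DMSO.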

[7] = molecular target: Hypoxia-inducible factor 1-alpha (Homo sapiens) (UniProt Q16665); experiment: ATG_HIF1a_CIS: Attagene CIS-FACTORIAL HepG2 Assay for human Hypoxia Inducible Factor 1 (HIF1A) (AID 2282951); details: HepG2 Attagene cis-factorial HIF1a reporter transcription; actives raise or lower the signal
Method in brief: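 In this multiplexed cell assay, HepG2 cells bearing transfected cis reporters are dosed for 24 h and reporter mRNA is read by RT-PCR plus capillary electrophoresis; signal increases and decreases are both scored against DMSO.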

[8] = molecular target: Hepatocyte nuclear factor 6 (Homo sapiens) (UniProt Q9UBC0); experiment: ATG_HNF6_CIS: Attagene CIS-FACTORIAL HepG2 Assay for human Hepatocyte Nuclear Factor 6 (HNF6) (AID 2282952); details: HepG2 Attagene cis-factorial HNF6 reporter transcription; actives raise or lower the signal
Method in brief: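 Cells are HepG2 carrying transiently transfected cis-promoter reporter units. Treatment lasts 24 h, after which reporter transcripts are reverse-transcribed, amplified, FAM-labelled and sized by capillary electrophoresis. DMSO serves as baseline.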

[9] = molecular target: Heat shock factor protein 1 (Homo sapiens) (UniProt Q00613); experiment: ATG_HSE_CIS: Attagene CIS-FACTORIAL HepG2 Assay for human Heat Shock Transcription Factor 1 (HSE) (AID 2282953); details: HepG2 HSE cis-reporter, Attagene RNA transcription; actives raise or lower the signal
Method in brief: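 After a 24 h incubation with test chemical, transfected HepG2 cells were harvested for RNA; reporter transcripts were measured by RT-PCR and capillary electrophoresis. Values reflect gain or loss of signal relative to DMSO.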

[10] = ATG_MRE_CIS: Attagene CIS-FACTORIAL HepG2 Assay for human Metal Responsive Element (MRE) (AID 2282954); details: HepG2 MRE cis-reporter transcription, Attagene multiplex; actives raise or lower the signal
Method in brief: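 Transient MRTU transfection of HepG2 (FuGene 6); 24 h dosing; total RNA → oligo(dT) RT, PCR, 6-FAM primer extension, HpaI cut, CE. Bidirectional fit vs DMSO.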

[11] = ATG_PBREM_CIS: Attagene CIS-FACTORIAL HepG2 Assay for human Phenobarbital-responsive Enhancer Module (PBREM) (AID 2282955); details: HepG2 PBREM cis-reporter, Attagene multiplexed transcription; actives raise or lower the signal
Method in brief: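 After a 24 h incubation with test chemical, transfected HepG2 cells yield total RNA; reporter-specific RT-PCR products are fluorescently labelled, HpaI-digested and resolved by capillary electrophoresis against ROX size standards.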

[12] = molecular target: Paired box protein Pax-6 (Homo sapiens) (UniProt P26367); experiment: ATG_Pax6_CIS: Attagene CIS-FACTORIAL HepG2 Assay for human Paired Box 6 (PAX6) (AID 2282956); details: HepG2 CIS-FACTORIAL PAX6 reporter transcription, RNA readout; actives raise or lower the signal
Method in brief: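 Multiplexed cis-reporter HepG2 system; 24 h treatment; reporter mRNA read by RT-PCR/CE fluorescence; bidirectional fit vs DMSO.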

[13] = ATG_PXRE_CIS: Attagene CIS-FACTORIAL HepG2 Assay for human Pregnane X Receptor Element (PXRE) (AID 2282957); details: HepG2 Attagene CIS-FACTORIAL PXRE reporter, mRNA; actives raise or lower the signal
Method in brief: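 Multiplexed cis-reporter assay in transiently transfected human HepG2 cells; 24 h chemical exposure. Reporter transcripts quantified by RT-PCR with fluorescent labeling and capillary electrophoresis.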

[14] = ATG_PPRE_CIS: Attagene CIS-FACTORIAL HepG2 Assay for human Peroxisome Proliferator-activated Response Element (PPRE) (AID 2282958); details: HepG2 PPRE cis-element reporter, Attagene transcription factor profiling; actives raise or lower the signal
Method in brief: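 Multiplexed reporter transcription units under cis-regulatory promoters were transfected into HepG2 cells to capture endogenous factor activity. A 24 h incubation preceded RNA isolation and fluorescent RT-PCR fragment analysis.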

[15] = ATG_RORE_CIS: Attagene CIS-FACTORIAL HepG2 Assay for human RAR-related Orphan Receptor Element (RORE) (AID 2282959); details: HepG2 Attagene cis-factorial RORE reporter, mRNA; actives raise or lower the signal
Method in brief: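 Fluorescence intensity of reporter-specific cDNA fragments, separated by capillary electrophoresis, gives the signal. Source: HepG2 liver cells transiently transfected with cis-element reporters and exposed 24 h; DMSO-normalized bidirectional fit.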

[16] = ATG_Sox_CIS: Attagene CIS-FACTORIAL HepG2 Assay for human SRY-box transcription factor (SOX) (AID 2282960); details: HepG2 Attagene cis-factorial SOX reporter, mRNA; actives raise or lower the signal
Method in brief: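 After 24 h of chemical treatment, transfected HepG2 reporter cells are lysed for total RNA. Transcript levels come from RT-PCR with labelled primer extension and capillary electrophoresis, analysed bidirectionally versus DMSO.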

[17] = molecular target: Transcription factor Sp1 (Homo sapiens) (UniProt P08047); experiment: ATG_Sp1_CIS: Attagene CIS-FACTORIAL HepG2 Assay for human Specificity Protein 1 (Sp1) (AID 2282961); details: HepG2 Sp1 cis-reporter transcription, actives raise or lower the signal
Method in brief: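 Sp1-driven reporter mRNA, read as capillary electrophoresis fluorescence after RT-PCR, in transiently transfected HepG2 cells dosed for 24 h; signal change in either direction relative to DMSO.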

[18] = ATG_SREBP_CIS: Attagene CIS-FACTORIAL HepG2 Assay for human Sterol Regulatory Element Binding (SREBP) (AID 2282962); details: HepG2 Attagene cis-factorial SREBP reporter, mRNA; actives raise or lower the signal
Method in brief: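 mRNA induction of transfected cis-promoter reporters in HepG2 cells, 24 h post-dose. Detection: RT-PCR with 6-FAM-labelled products, HpaI digest, capillary electrophoresis. DMSO served as negative control and baseline.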

[19] = molecular target: Signal transducer and activator of transcription 3 (Homo sapiens) (UniProt P40763); experiment: ATG_STAT3_CIS: Attagene CIS-FACTORIAL HepG2 Assay for human Signal Transducer and Activator of Transcription 3 (STAT3) (AID 2282963); details: HepG2, Attagene cis-factorial STAT3 reporter transcription; actives raise or lower the signal
Method in brief: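 Endogenous STAT3-responsive cis-element activity was read in transiently transfected HepG2 cells after 24 h treatment. Reporter transcripts were quantified via RT-PCR and capillary electrophoresis, with DMSO as negative control and bidirectional curve fitting.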

[20] = ATG_TA_CIS: Attagene CIS-FACTORIAL HepG2 Assay for human TA Basal Promoter (AID 2282964); details: HepG2 Attagene CIS-factorial TA basal promoter reporter; actives raise or lower the signal
Method in brief: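 Multiplexed mRNA reporter assay, HepG2, 24 h. Reporter cDNA amplified, 6-FAM primer-extended, HpaI-cut, CE-sized; DMSO = negative control and baseline.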

Measured: outcome

Sequence of Signal transducer and activator of transcription 3 (Homo sapiens) (P40763 whole entry, looked up): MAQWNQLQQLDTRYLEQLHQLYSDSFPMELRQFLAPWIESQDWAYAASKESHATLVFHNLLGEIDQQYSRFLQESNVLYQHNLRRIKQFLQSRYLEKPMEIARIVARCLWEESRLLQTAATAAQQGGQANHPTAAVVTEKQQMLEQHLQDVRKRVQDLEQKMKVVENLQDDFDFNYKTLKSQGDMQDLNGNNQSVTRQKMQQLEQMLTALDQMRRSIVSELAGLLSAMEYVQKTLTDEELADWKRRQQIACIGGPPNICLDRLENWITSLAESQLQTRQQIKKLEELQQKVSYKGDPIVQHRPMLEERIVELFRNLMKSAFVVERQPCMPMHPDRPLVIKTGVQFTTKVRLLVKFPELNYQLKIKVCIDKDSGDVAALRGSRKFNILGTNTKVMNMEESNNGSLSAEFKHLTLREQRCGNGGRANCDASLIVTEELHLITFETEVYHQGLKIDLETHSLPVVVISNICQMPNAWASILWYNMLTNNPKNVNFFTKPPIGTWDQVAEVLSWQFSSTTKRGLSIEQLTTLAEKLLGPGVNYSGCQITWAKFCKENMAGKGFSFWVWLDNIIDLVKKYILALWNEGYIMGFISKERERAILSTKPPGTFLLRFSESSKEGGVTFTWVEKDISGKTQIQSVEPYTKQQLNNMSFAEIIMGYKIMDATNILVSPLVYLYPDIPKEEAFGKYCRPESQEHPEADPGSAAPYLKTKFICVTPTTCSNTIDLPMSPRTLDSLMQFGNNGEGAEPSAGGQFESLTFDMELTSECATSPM
Sequence of Transcription factor Sp1 (Homo sapiens) (P08047 whole entry, looked up): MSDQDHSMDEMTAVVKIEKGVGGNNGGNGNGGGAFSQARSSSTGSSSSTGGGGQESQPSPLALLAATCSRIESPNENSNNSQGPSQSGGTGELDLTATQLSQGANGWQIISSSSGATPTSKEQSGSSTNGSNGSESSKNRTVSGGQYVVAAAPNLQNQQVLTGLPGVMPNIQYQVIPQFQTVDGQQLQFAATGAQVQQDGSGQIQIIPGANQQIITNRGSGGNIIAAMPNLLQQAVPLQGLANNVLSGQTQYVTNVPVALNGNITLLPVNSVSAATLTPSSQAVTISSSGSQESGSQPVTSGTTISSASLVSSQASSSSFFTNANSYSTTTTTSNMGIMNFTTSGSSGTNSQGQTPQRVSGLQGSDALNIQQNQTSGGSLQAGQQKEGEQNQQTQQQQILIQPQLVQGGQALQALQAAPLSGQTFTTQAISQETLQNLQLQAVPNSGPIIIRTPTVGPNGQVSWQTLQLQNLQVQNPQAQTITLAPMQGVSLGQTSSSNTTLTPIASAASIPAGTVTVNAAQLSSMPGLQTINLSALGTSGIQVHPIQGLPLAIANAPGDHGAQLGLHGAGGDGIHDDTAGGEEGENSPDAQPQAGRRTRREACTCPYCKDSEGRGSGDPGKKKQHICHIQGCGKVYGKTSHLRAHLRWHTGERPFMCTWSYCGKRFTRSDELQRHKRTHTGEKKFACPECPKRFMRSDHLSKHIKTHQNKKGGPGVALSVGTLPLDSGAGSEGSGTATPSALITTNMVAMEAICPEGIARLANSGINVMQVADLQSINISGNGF
Sequence of Hypoxia-inducible factor 1-alpha (Homo sapiens) (Q16665 whole entry, looked up): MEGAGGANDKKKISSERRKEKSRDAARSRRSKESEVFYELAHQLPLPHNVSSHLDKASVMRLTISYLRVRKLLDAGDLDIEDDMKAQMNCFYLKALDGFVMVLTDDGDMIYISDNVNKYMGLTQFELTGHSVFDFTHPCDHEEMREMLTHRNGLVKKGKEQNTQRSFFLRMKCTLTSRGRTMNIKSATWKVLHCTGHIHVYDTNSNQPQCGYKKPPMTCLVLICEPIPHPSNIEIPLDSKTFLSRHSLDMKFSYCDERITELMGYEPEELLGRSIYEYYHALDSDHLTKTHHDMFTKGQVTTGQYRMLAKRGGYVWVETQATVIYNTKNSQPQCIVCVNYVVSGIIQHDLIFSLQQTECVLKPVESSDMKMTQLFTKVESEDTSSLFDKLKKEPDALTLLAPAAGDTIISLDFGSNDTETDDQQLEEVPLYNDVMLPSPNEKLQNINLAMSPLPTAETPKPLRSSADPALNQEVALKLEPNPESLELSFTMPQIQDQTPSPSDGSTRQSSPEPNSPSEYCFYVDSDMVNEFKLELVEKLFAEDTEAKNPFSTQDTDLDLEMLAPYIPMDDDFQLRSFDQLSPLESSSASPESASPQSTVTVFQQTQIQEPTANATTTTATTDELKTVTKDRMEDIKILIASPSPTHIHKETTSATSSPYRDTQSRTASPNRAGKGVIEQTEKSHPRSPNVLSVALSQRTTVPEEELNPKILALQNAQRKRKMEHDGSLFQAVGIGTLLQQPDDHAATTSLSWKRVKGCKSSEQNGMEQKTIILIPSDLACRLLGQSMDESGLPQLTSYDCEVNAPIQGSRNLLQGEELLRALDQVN
Sequence of Paired box protein Pax-6 (Homo sapiens) (P26367 whole entry, looked up): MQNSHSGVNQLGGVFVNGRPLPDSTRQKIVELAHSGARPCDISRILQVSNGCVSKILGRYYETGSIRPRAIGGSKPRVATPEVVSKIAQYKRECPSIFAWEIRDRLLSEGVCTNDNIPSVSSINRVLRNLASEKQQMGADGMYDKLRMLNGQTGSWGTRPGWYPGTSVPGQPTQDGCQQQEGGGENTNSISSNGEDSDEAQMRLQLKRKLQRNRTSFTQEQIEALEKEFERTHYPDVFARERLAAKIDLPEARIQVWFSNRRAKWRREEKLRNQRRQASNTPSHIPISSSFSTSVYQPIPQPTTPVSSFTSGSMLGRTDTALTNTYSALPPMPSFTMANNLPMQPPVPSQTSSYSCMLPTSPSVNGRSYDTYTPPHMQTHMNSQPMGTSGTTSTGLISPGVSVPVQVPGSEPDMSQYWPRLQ
Sequence of Heat shock factor protein 1 (Homo sapiens) (Q00613 whole entry, looked up): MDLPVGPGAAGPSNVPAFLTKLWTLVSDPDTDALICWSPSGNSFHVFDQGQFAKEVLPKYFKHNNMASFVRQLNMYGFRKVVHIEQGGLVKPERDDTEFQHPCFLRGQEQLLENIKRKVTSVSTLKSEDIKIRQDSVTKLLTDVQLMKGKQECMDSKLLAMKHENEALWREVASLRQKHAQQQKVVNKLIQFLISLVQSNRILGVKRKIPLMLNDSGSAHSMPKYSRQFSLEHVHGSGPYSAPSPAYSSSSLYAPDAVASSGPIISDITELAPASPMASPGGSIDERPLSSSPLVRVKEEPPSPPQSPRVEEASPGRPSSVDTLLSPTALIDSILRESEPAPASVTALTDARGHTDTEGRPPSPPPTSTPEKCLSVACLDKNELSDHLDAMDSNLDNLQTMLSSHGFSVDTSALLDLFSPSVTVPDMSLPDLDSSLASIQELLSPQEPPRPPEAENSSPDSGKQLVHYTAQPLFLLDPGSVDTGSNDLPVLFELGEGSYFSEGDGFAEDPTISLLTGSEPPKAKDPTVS
Sequence of Bile acid receptor (Homo sapiens) (Q96RI1 whole entry, looked up, the tested form may be a part): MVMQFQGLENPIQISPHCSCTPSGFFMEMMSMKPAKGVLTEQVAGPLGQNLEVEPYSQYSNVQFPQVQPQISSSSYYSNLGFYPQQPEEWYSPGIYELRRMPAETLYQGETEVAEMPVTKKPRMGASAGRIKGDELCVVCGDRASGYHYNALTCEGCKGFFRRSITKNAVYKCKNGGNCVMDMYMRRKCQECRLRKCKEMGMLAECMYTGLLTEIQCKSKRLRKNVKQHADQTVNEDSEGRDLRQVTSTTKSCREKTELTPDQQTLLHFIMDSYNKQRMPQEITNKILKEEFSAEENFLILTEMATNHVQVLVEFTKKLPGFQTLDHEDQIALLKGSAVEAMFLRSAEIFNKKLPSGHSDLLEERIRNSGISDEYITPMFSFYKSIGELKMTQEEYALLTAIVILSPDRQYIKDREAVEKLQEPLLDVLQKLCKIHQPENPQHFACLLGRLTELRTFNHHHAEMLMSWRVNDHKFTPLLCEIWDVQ
Sequence of Hepatocyte nuclear factor 6 (Homo sapiens) (Q9UBC0 whole entry, looked up): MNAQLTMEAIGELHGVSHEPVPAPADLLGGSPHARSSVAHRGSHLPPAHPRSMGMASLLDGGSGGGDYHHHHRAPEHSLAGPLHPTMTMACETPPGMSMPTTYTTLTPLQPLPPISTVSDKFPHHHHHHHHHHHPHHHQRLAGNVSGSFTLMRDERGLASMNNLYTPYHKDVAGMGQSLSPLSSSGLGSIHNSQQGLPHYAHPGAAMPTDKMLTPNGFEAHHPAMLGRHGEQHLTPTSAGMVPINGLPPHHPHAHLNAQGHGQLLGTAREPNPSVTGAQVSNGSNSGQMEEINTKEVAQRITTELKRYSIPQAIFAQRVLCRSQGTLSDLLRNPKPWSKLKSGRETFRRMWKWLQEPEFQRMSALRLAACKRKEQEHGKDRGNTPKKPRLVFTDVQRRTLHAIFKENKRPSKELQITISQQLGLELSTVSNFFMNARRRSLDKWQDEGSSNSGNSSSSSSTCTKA

F[Si-2](F)(F)(F)(F)F
inactive: all assays above

O=C1C=CC(=O)N1c1ccccc1
not listed: [20]
inactive: all other assays above

CC1CCCCC1
inactive: all assays above
